Assay results from PMC4552634, “A New Set of Chemical Starting Points with Plasmodium falciparum Transmission-Blocking Potential for Antimalarial Drug Discovery” (PLoS ONE, 2015).
Read-outs that look alike come from different tables or passages of the source. Among all 13,000 compounds or so, about 3,200 (25%) showed an effect of 50% or more. The list shows a part of the results.

System: P. falciparum stage V gametocytes
Parameters: BacTiter-Glo ATP luminescence viability of purified stage V gametocytes in 384-well plates, per cent inhibition versus DMSO
Conditions: 48 h, 5 µM, inhibitor

| SMILES | % Inhibition [%] | % Inhibition (% Inhibition) [%] |
| --- | --- | --- |
| NC1=NC(c2ccccc2)(c2ccccn2)C(=O)N1CCCc1ccccc1 (stereo not drawn) [TCMDC-136603] | 9.29 | – |
| Cc1nnsc1C(=O)Nc1cccc(-c2cccc(-c3nc4c(C)cccc4[nH]3)c2)c1 [TCMDC-137086] | -18.91 | – |
| Cc1cc(NC2CCCC2)nc(Nc2ccccc2F)n1 [TCMDC-133463] | -1.86 | – |
| O=C(/C=C/c1cccc(Cl)c1)NC1CCC(CN2CCC(c3c[nH]c4ccccc34)CC2)CC1 (centres unmarked) [TCMDC-139715] | – | 101.4 |
| CCN(CCCN1CCCCC1)c1cc(C)nc(Nc2ccc(C(F)(F)F)cc2)n1 [TCMDC-132435] | 28.95 | – |
| CCCN1CCN(Cc2ccc(C(=O)Nc3ccc(Cl)cc3)cc2)CC1 [TCMDC-136387] | 3.347 | – |
| O=C(Nc1ccc(Cn2ncc(N3CCCNCC3)c(Cl)c2=O)cc1)Nc1cc(F)cc(C(F)(F)F)c1 [TCMDC-133317] | -20.94 | – |
| O=C(Cc1ccc(NC(=O)c2ccc(O)c(-c3ccc(Cl)c(Cl)c3)c2)cc1)NCc1cccc(C(F)(F)F)c1 [TCMDC-140835] | -7.918 | – |
| Nc1c(Cl)cc(C(O)CNCCCCCCCCCc2ccccn2)cc1Cl (stereo not drawn) [TCMDC-132100] | 20.05 | – |
| CN(C)CCN(C)Cc1ccc(-c2ccc3c(Nc4ccc(Cl)cc4F)ccnc3c2)o1 [TCMDC-138388] | 33.59 | – |
| CN(C)CCCNc1ncnc2c1[nH]c1ccc(F)cc12 [TCMDC-125598] | -5.367 | – |
| CN(Cc1cnc2nc(N)nc(N)c2n1)c1ccc(C(=O)NC(CCC(=O)O)C(=O)O)cc1 (centres unmarked) [TCMDC-123832] | – | 33.25 |
| FC(F)(F)c1ccc2[nH]c(-c3ccc(-c4cccc(CNCc5cnn(-c6ccccc6)n5)c4)s3)nc2c1.O=C(O)C(F)(F)F [TCMDC-132968] | -47.17 | – |
| COc1ccccc1N1CCN(CCCCNC(=O)c2ccc(NC(=O)c3cc(Cl)cc(Cl)c3)cc2)CC1 [TCMDC-138236] | 3.866 | – |
| CCCCN1C(=O)C2CC(=O)CC(C3CCCCC3)C2C1=O (centres unmarked) [TCMDC-139128] | 18.42 | – |
| O=C(/C=C/c1ccc(Cl)c(Cl)c1)NCCCCCN1CCC(c2c[nH]c3cc(O)ccc23)CC1 [TCMDC-139282] | 10.47 | – |
| CCn1c(-c2nonc2N)nc2cnc(Oc3cccc(NC(=O)c4ccc(OCCN(C(C)C)C(C)C)cc4)c3)cc21 [TCMDC-135777] | -15.21 | – |
| CC(=O)N1Cc2ccccc2C1=O [TCMDC-131706] | 7.417 | – |
| Cc1cc(NC2CCCC2)nc(Nc2ccccc2)n1 [TCMDC-133459] | -35.61 | – |
| Cc1ccc(CNc2cc(C(F)(F)F)nc(-c3ccc(S(C)(=O)=O)cc3)n2)cc1 [TCMDC-138598] | 20.79 | – |
| N#Cc1cc([N+](=O)[O-])ccc1-n1nc(-c2cccc(Cl)c2)n(CC2CCCO2)c1=S (centres unmarked) [TCMDC-134718] | 89.7 | – |
| O=C(NC1CCN(Cc2ccccc2)CC1)c1ccc(-c2nc3cc4ccccc4cc3[nH]2)s1 [TCMDC-140122] | 18.76 | – |
| Cn1cc(CN2CCC(CCOC(c3ccccc3)c3ccccc3)CC2)cn1 [TCMDC-136046] | 75.05 | – |

| SMILES | % Inhibition [%] | % Inhibition (% Inhibition) [%] |
| --- | --- | --- |
| CC(C)(C)c1ccc(CN2CCC(CNC(=O)c3cc(-c4cccc(F)c4)cs3)C2)cc1 (stereo not drawn) [TCMDC-134444] | 110.8 | – |
| Cc1ccccc1N1CCN(c2ccc(C(=O)Nc3ccccc3)cc2)CC1 [TCMDC-134565] | 28.84 | – |
| CCCc1ccc(S(=O)(=O)Nc2ccc3c(c2)CCC3)cc1 [TCMDC-125822] | 10.44 | – |
| CCCOc1cc(Cc2cnc(N)nc2N)cc(OC)c1OC [TCMDC-137661] | 3.215 | – |
| O[C@@H](c1cc(C(F)(F)F)nc2c(C(F)(F)F)cccc12)[C@H]1CCCCN1 [TCMDC-124288] | 25.8 | – |
| COc1ccc2nccc([C@@H](O)CN3CCC(NC(=O)C(=Cc4ccc(Cl)cc4Cl)c4ccc(-c5ccccc5)cc4)CC3)c2c1 [TCMDC-141109] | 17.05 | – |
| Cc1cc(=O)c(-c2ccc(Oc3cccc(C(F)(F)F)c3)cc2)c(C)[nH]1 [TCMDC-133308] | – | 48.03 |
| FC(F)(F)c1ccc2nc(-c3ccc(-c4ccc(CN5CCN(c6ccncc6)CC5)cc4)cc3)[nH]c2c1 [TCMDC-132915] | -1.262 | – |
| COc1ccc2nccc(N3CCC(CCNCc4ccc5c(n4)NC(=O)CS5)CC3)c2c1.Cl [TCMDC-141905] | -14.76 | – |
| Cc1cc2ncn(-c3nccc(NCc4ccc(F)cc4)n3)c2cc1C [TCMDC-135877] | 11.81 | – |
| COc1cc2nc(N3CCC(CNC(=O)c4ccc(-c5ccc(C(=O)N(C)C)cc5C)cc4)CC3)nc(N3CCN(C)CC3)c2cc1OC [TCMDC-138724] | 15.4 | – |
| COc1ccc2nccc([C@@H](O)CN3CCC(NCc4cc5ccc(C#N)cc5[nH]4)CC3)c2c1 [TCMDC-140696] | 8.806 | – |
| COc1ccccc1-c1nc2c(ccc3nc(N)nc(N)c32)[nH]1 [TCMDC-137976] | 123.3 | – |
| CC(C(=O)Nc1ccc(Br)cc1Br)N1CCN(C(=O)c2ccco2)CC1 (stereo not drawn) [TCMDC-124879] | -7.948 | – |
| c1ccc(Oc2ccc(Nc3nc(NCCc4cnc[nH]4)nc(NC4CCCC4)n3)cc2)cc1 [TCMDC-139745] | 20.05 | – |
| COc1cc(C(=O)Nc2ccc(-c3nc4ccccc4[nH]3)cc2)cc(OC)c1OC [TCMDC-125796] | 51.37 | – |
| Cc1cc(=O)c(-c2ccc(Oc3cccc(C(F)(F)F)c3)cc2)c(C)[nH]1 [TCMDC-137536] | – | 72.24 |
| COc1ccc(CNCc2cccc(-c3ccc(-c4nc5ccc(C(F)(F)F)cc5[nH]4)cc3)c2)cc1 [TCMDC-132723] | -32.29 | – |
| CCC(C)c1ccc(NC(=O)c2ccc(S(=O)(=O)Nc3ccc(OC)c(N4CCN(CC5CC5)CC4)c3)cc2)cc1 (centres unmarked) [TCMDC-136299] | -16.95 | – |
| CCC(NC(=O)c1ccccc1NC(=O)c1ccc(C)cc1)C(=O)OC (stereo not drawn) [TCMDC-124179] | 51.66 | – |
| CCN(CC)CCN(Cc1ccc(-c2ccc(Cl)s2)cc1)C(=O)Cn1c(CCc2cccc(F)c2F)nc(=O)c2ccccc21 [TCMDC-141229] | 28.5 | – |
| Cn1c(NC(=O)c2ccc(CNC(=O)c3ccc(O)c(-c4ccc(Cl)c(Cl)c4)c3)cc2)nc2ccccc21 [TCMDC-140881] | -6.168 | – |
| NC(N)=NC(=O)Nc1cc(F)c(Cl)c(Br)c1 [TCMDC-137510] | -16.64 | – |

| SMILES | % Inhibition [%] | % Inhibition (% Inhibition) [%] |
| --- | --- | --- |
| CN(C)c1ccc(CN2CCC(NC(=O)c3ccc(-c4cccc(C(F)(F)F)c4)s3)CC2)cc1 [TCMDC-134325] | -44.98 | – |
| CS(=O)(=O)CCNCc1ccc(-c2cc3c(Nc4ccc(OCc5cccc(F)c5)c(Cl)c4)ncnc3s2)[nH]1 [TCMDC-135511] | -19.72 | – |
| O=C(/C=C/c1cccc(Cl)c1)NC1CCC(CN2CCC(c3c[nH]c4ccccc34)CC2)CC1 (centres unmarked) [TCMDC-139700] | – | 105.2 |
| CCN(CC)CCCN1CCN(C(=O)c2cccc(-c3noc(C(F)(F)F)n3)c2)CC1 [TCMDC-132421] | -5.247 | – |
| O=C(N[C@@H](Cc1ccccc1)[C@H](O)CNC1CCCCC1)c1cc(C2CCCC2)cc(N2CCCC2=O)c1 [TCMDC-138869] | 29.86 | – |
| CN(c1cc(NC(=O)c2ccc(F)cc2)ccn1)C1CCN(Cc2cccc(O)c2)CC1 [TCMDC-134966] | -19 | – |
| CC(C)(C)c1ccc(NC(=O)c2cccc(CN3CCCN(Cc4cccc(O)c4)CC3)c2)cc1 [TCMDC-135983] | -11.1 | – |
| COc1ccc2ncc(F)c([C@H](O)CN3CCC(NCc4ccc5c(c4)OCCO5)CC3)c2c1 [TCMDC-135828] | -2.76 | – |
| CCOC(=O)c1ccc2nc(-c3ccc(C(=O)NC4CCN(Cc5ccccc5)CC4)s3)[nH]c2c1 [TCMDC-140575] | -23.22 | – |
| O=C(/C=C/c1ccc(Cl)c(Cl)c1)NCCCCCN1CCC(NC(=O)Nc2ccc(Cl)cc2Cl)CC1 [TCMDC-135729] | -21.32 | – |
| Cc1cccc2[nH]c(-c3cccc(-c4ccc(NC(=O)C(C)CN5CCN(C)CC5)cc4)c3)nc12 (centres unmarked) [TCMDC-137151] | 58.09 | – |
| O=C(Nc1cccc(CN2CCN(C(=O)c3cccc(F)c3)CC2)c1)c1ccco1 [TCMDC-136324] | 35.66 | – |
| CN1CCN(c2ccc(Nc3c(C(N)=O)cnc4cc(-c5ccoc5)ccc34)cc2)CC1.Cl [TCMDC-135440] | -93.68 | – |
| Cc1ccc(NC(=O)c2ccc3ncccc3c2)cc1OC1CCN(Cc2ccc(F)cc2)C1 (centres unmarked) [TCMDC-133759] | -2.086 | – |
| CCCCCCCN1CC[C@@H](CCCc2ccnc3ccc(OCC4CCCNC4)cc23)[C@@H](CC)C1 (some centres unmarked) [TCMDC-139816] | 113 | – |
| O=C(c1ccccc1)N(Cc1ccccc1-c1ccc(CNCCc2ccccc2)cc1)C1CCN(Cc2ccccc2)CC1 [TCMDC-140531] | 62.45 | – |
| O=c1cc(NCCCNCc2cccc(C(F)(F)F)c2Cl)[nH]c2ccccc12 [TCMDC-139421] | -19.98 | – |
| CC1CN(Cc2csc(Nc3ccccc3)n2)CC(C)O1 (centres unmarked) [TCMDC-125078] | 46.05 | – |
| CCN(CC)CCNc1ccc(Nc2ccnc3cc4ccccc4cc23)cc1 [TCMDC-123498] | 93.37 | – |
| Cc1cc(N[C@@H](Cc2ccccc2)C(=O)NCc2cccc(F)c2)nc(NCCCOC(C)C)n1 [TCMDC-134822] | 52.41 | – |
| CCOc1ccc2nc(C)cc(NN=Cc3ccccc3Cl)c2c1 [TCMDC-142090] | 95.12 | – |
| CCCc1c(C(=O)NC2CCC(CN3CCC(c4c[nH]c5ccccc45)CC3)CC2)cnn1-c1ccccc1 (centres unmarked) [TCMDC-139954] | 89.66 | – |
